Laboratory results from a collection of fitness landscapes (doi:10.1038/s41467-024-54723-y).
In all, about 18,000 sequences were measured (“TetR repression strength (sort-seq, GFP reporter)”: median about 0.23, highest 2% from about 0.68 on). Only a selection was taken, and the highest values are over-represented in it overall.

molecular target: TetR (class B, Tn10) (UniProt P04483); experiment: TetR repression strength (sort-seq, GFP reporter) (relative to tetO2 = 1); higher = stronger repression; conditions: E. coli
Sequence (P04483 whole entry): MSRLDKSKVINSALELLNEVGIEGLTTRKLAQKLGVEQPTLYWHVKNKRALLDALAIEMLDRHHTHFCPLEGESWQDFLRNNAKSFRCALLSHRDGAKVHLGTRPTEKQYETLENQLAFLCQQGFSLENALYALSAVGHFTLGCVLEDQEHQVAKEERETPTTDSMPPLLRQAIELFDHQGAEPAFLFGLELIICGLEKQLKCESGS
Procedure, shortened: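 Repression strength was calculated by subtracting the read-weighted mean bin from the top bin index plus one and dividing by the unaltered operator's value. The plasmid library was low-copy in E. coli SIG10-MAX, with eight randomized operator positions between a constitutive promoter and sfGFP and constitutive TetR. Cultures grew 5 h at 37 °C in LB containing 50 µg/mL chloramphenicol before 10^6 cells were sorted by FACS into 13 fluorescence bins, each sequenced on Illumina. Three independent transformations were averaged for members having ≥30 reads in all replicates and a CV ≤0.5.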

Sequence | TetR repression strength
TCCCTTTCAGTGATGGAGA | 0.574
TCCCAGGGAGTGGAAGAGA | 0.235
TCCCGAAGAGTGCTCGAGA | 0.813
TCCCCTTGAGTGTTTGAGA | 0.302
TCCCAGCGAGTAGACGAGA | 1.03
TCCCGGGTAGTTCGAGAGA | 0.289
TCCCAGCGAGTCCAGGAGA | 0.27
TCCCTTTCAGTCCCAGAGA | 0.0305
TCCCGGGGAGTTAATGAGA | 0.944
TCCCATCCAGTCAAGGAGA | 0.595
TCCCGTAGAGTATACGAGA | 0.126
TCCCACGCAGTAGGGGAGA | 0.689
TCCCGTGGAGTGCCTGAGA | 0.0904
TCCCGAGCAGTAACTGAGA | 0.149
TCCCGTGCAGTGCCCGAGA | 0.361
TCCCTGGCAGTTAGGGAGA | 0.365
TCCCTATCAGTACCAGAGA | 0.514
TCCCTAGCAGTGGTGGAGA | 0.27
TCCCGGTTAGTGCAAGAGA | 0.415
TCCCTTCAAGTTTGAGAGA | 0.185
TCCCCCACAGTGAGGGAGA | 0.311
TCCCGCTCAGTTGTAGAGA | 0.421
TCCCGCCGAGTCCCGGAGA | 0.317
TCCCTTAAAGTCTAAGAGA | 0.539

Sequence | TetR repression strength
TCCCACATAGTGGTAGAGA | 0.199
TCCCATGGAGTTTGGGAGA | 0.201
TCCCACGTAGTCAATGAGA | 0.157
TCCCTATCAGTTATCGAGA | 0.859
TCCCAATAAGTGATTGAGA | 0.408
TCCCTGTGAGTCGCGGAGA | 0.327
TCCCCCCCAGTGGATGAGA | 0.232
TCCCGTCTAGTGCGTGAGA | 0.0665
TCCCGCTGAGTTAGAGAGA | 0.0464
TCCCCCTAAGTGATAGAGA | 0.442
TCCCTACCAGTCGCGGAGA | 0.967
TCCCGTCGAGTTTTTGAGA | 0.363
TCCCTATCAGTGTTCGAGA | 0.777
TCCCTGGGAGTTAGAGAGA | 0.832
TCCCTTCCAGTATCAGAGA | 0.0836
TCCCTAAAAGTTTGAGAGA | 0.334
TCCCTCTCAGTTAGAGAGA | 0.726
TCCCTGGGAGTGACAGAGA | 0.299
TCCCGAAGAGTTGTTGAGA | 0.233
TCCCTAGCAGTGTTTGAGA | 0.369
TCCCCATCAGTTCCGGAGA | 0.207
TCCCTTTCAGTTATTGAGA | 0.55
TCCCAGTGAGTGCGCGAGA | 0.286
TCCCGACCAGTGCGGGAGA | 0.222

Sequence | TetR repression strength
TCCCCAGAAGTGGTAGAGA | 0.255
TCCCGGGCAGTGAAGGAGA | 0.251
TCCCGGCAAGTTAGTGAGA | 0.0764
TCCCAATCAGTGTCAGAGA | 0.335
TCCCCGGCAGTCGCAGAGA | 0.207
TCCCGCCGAGTGGACGAGA | 0.514
TCCCTTATAGTCGCGGAGA | 0.142
TCCCGTTCAGTGAACGAGA | 0.617
TCCCCTAGAGTGCAAGAGA | 0.552
TCCCCATTAGTAGTCGAGA | 1.01
TCCCGTGTAGTTCTGGAGA | 0.189
TCCCCACCAGTGGCGGAGA | 0.231
TCCCCTCGAGTGATTGAGA | 0.244
TCCCAGGGAGTACTCGAGA | 0.275
TCCCCTCGAGTGCCGGAGA | 0.442
TCCCTATCAGTAGGCGAGA | 0.414
TCCCGGTGAGTATCAGAGA | 0.188
TCCCTTGGAGTAACAGAGA | 0
TCCCATCGAGTCGGTGAGA | 0.179
TCCCATTCAGTATCGGAGA | 0.159
TCCCTTTCAGTGAGAGAGA | 0.566
TCCCGGGGAGTGCTGGAGA | 0.359
TCCCATTAAGTGAGAGAGA | 0.478
TCCCGGGCAGTGGGCGAGA | 0.253

Sequence | TetR repression strength
TCCCGCGTAGTAGGAGAGA | 0.691
TCCCAGAAAGTCAATGAGA | 0.289
TCCCTATAAGTCATTGAGA | 0.498
TCCCGTCTAGTGTTTGAGA | 0.371
TCCCAGGCAGTGCAGGAGA | 0.143
TCCCGTCGAGTAGGGGAGA | 0.127
TCCCTTGAAGTCAGTGAGA | 0.236
TCCCGTCAAGTGCTTGAGA | 0.848
TCCCTCGAAGTAGAAGAGA | 0.297
TCCCTGTGAGTGGACGAGA | 0.227
TCCCTTTGAGTCTATGAGA | 0.804
TCCCGGCTAGTAGTTGAGA | 0.295
TCCCTAGTAGTACGCGAGA | 0.0159
TCCCTGTCAGTGATAGAGA | 0.863
TCCCAAATAGTGGGAGAGA | 0.214
TCCCCAATAGTTAGGGAGA | 0.699
TCCCTTCAAGTTTCAGAGA | 0.837
TCCCGTGGAGTTGACGAGA | 0.0573
TCCCCGAGAGTGCCAGAGA | 0.411
TCCCCGATAGTCGTGGAGA | 0.177
TCCCACGCAGTAGGTGAGA | 0.138
TCCCGGTAAGTGAGAGAGA | 0.502
TCCCTATAAGTCATCGAGA | 0.687
TCCCGAGGAGTGCCAGAGA | 0.547

Sequence | TetR repression strength
TCCCGTCGAGTGGGAGAGA | 0.494
TCCCGGGGAGTTACAGAGA | 0.903
TCCCGTCCAGTGCTGGAGA | 0.212
TCCCACGTAGTGCAAGAGA | 0.62
TCCCTCGCAGTGAGCGAGA | 0.22
TCCCGACGAGTAAGTGAGA | 0.0202
TCCCTTCAAGTTCTGGAGA | 1.03
TCCCTTAGAGTCTATGAGA | 0.159
TCCCAACCAGTTTTAGAGA | 0.399
TCCCTGTTAGTGCTCGAGA | 1.15
TCCCGGGGAGTTATCGAGA | 0.161
TCCCCAGTAGTCCCTGAGA | 0.945
TCCCAGGGAGTAAAGGAGA | 0.188
TCCCTTGCAGTGATAGAGA | 0.657
TCCCAGGCAGTTGAAGAGA | 0.182
TCCCTGTTAGTGCCAGAGA | 0.193
TCCCACTCAGTGCCAGAGA | 0.287
TCCCGGTAAGTCAAGGAGA | 0.397
TCCCGAGCAGTTAGAGAGA | 0.202
TCCCGGGGAGTGGCTGAGA | 0.301
TCCCGGTCAGTGCAGGAGA | 0.531
TCCCCAGTAGTGGGCGAGA | 0.963
TCCCGCGGAGTTTATGAGA | 0.184
TCCCGGGTAGTCAAGGAGA | 0.296

Sequence | TetR repression strength
TCCCCAGCAGTGGGCGAGA | 0.125
TCCCTCTAAGTTGAGGAGA | 0.0793
TCCCGGGCAGTAATCGAGA | 0.121
TCCCACTGAGTGAGAGAGA | 0.473
TCCCCCACAGTAAGAGAGA | 0.158
TCCCGGGCAGTACACGAGA | 0.318
TCCCTCGGAGTGGGTGAGA | 0.988
TCCCTATTAGTAATTGAGA | 0.416
TCCCCGCGAGTAGGGGAGA | 0.245
TCCCACCGAGTAGGCGAGA | 0.166
TCCCGTACAGTCGGGGAGA | 0.698
TCCCGAGCAGTGGAGGAGA | 0.35
TCCCAACAAGTGGATGAGA | 0.243
TCCCATGGAGTGTTAGAGA | 0.246
TCCCCCCTAGTACGTGAGA | 0.814
TCCCTTAGAGTGGTAGAGA | 0.695
TCCCTATAAGTTATTGAGA | 0.433
TCCCGGGGAGTTCGGGAGA | 0.307
TCCCCAGGAGTGGGCGAGA | 0.894
TCCCGTTAAGTGCGAGAGA | 0.109
TCCCAATCAGTCATCGAGA | 0.557
TCCCCACCAGTGGATGAGA | 1.05
TCCCATGGAGTTTTAGAGA | 0.281
TCCCCATGAGTAATTGAGA | 0.334

Sequence | TetR repression strength
TCCCTAAGAGTTGGTGAGA | 0.137
TCCCTATCAGTTGTTGAGA | 0.441
TCCCAACCAGTAATGGAGA | 0.713
TCCCCGTTAGTTTTGGAGA | 0.104
TCCCAGTGAGTTGGAGAGA | 0.303
TCCCCTAGAGTCCGCGAGA | 0.332
TCCCGAGTAGTAACGGAGA | 0.461
TCCCTGATAGTCGAAGAGA | 1.14
TCCCTATGAGTTTAAGAGA | 1.03
TCCCACCGAGTGATAGAGA | 1.21
TCCCGGTCAGTCTGTGAGA | 0.287
TCCCCAGGAGTCGGCGAGA | 0.237
TCCCGCTCAGTGATAGAGA | 0.742
TCCCAAAAAGTGTGGGAGA | 0.415
TCCCTGCGAGTCGGTGAGA | 0.245
TCCCCTGCAGTTGGAGAGA | 0.159
TCCCATATAGTTAGCGAGA | 0.247
TCCCGACGAGTCGACGAGA | 0.178
TCCCCTATAGTGATAGAGA | 0.982
TCCCTATCAGTACGTGAGA | 0.349
TCCCTGTCAGTCGGTGAGA | 0.378
TCCCACTTAGTGCGAGAGA | 0.0746
TCCCATTGAGTTCGGGAGA | 0.851
TCCCTATGAGTTCCAGAGA | 1.01

Sequence | TetR repression strength
TCCCCACAAGTATCAGAGA | 0.752
TCCCGAATAGTATCAGAGA | 0.207
TCCCACGGAGTCACCGAGA | 0.205
TCCCATATAGTGTACGAGA | 0.0769
TCCCCGGAAGTTGCGGAGA | 0.0399
TCCCAGTAAGTCCGGGAGA | 0.157
TCCCGCTCAGTTGGGGAGA | 0.186
TCCCGCGAAGTGTTTGAGA | 0.197
TCCCTGACAGTAGTAGAGA | 0.541
TCCCTTTTAGTGTATGAGA | 0.271
TCCCACAAAGTCAGTGAGA | 0.0709
TCCCGCGAAGTTGCTGAGA | 1.1
TCCCAGTTAGTTCGGGAGA | 0.0688
TCCCCAGGAGTCTAGGAGA | 0.284
TCCCAACGAGTAATGGAGA | 0.395
TCCCAACTAGTCGAAGAGA | 0.267
TCCCTTAAAGTCTACGAGA | 0.771
TCCCCTAGAGTGGTAGAGA | 0.634
TCCCGGCTAGTACGGGAGA | 0.244
TCCCGCATAGTTATTGAGA | 0.197
TCCCGGTGAGTGGACGAGA | 0.496
TCCCGAAGAGTAAGTGAGA | 0.207
TCCCATCCAGTCAATGAGA | 0.0518
TCCCCTCGAGTGTTTGAGA | 0.92

Sequence | TetR repression strength
TCCCTTTAAGTGCACGAGA | 0.207
TCCCTATCAGTTCCTGAGA | 0.76
TCCCTTAAAGTACAGGAGA | 0.125
TCCCGCGCAGTCAGTGAGA | 0.415
TCCCCCGAAGTTAAGGAGA | 0.155
TCCCTAGAAGTTACTGAGA | 0.18
TCCCGCTTAGTTACGGAGA | 1.2
TCCCTGGCAGTGATGGAGA | 0.189
TCCCAGCAAGTCATGGAGA | 0.401
TCCCGTTCAGTAGGCGAGA | 0.261
TCCCGGGAAGTCCGCGAGA | 0.144
TCCCAAGGAGTCGGCGAGA | 0.743
TCCCTGTCAGTGTGAGAGA | 0.0482
TCCCTGGGAGTGTGTGAGA | 0.182
TCCCAGCTAGTGACGGAGA | 0.226
TCCCGTTCAGTTCCTGAGA | 0.705
TCCCATCTAGTTGGCGAGA | 0.829
